Laboratory results as given in the supplement of paper PMC6555819.

Experiments:
Test in all cases: PBM binding z-score (relative to random genomic background probes); higher = stronger binding; sequences stand for … in GC…GCGATTGACAGCGTAGAATGAAGG
[1] = tested on: PPARg:RXRa DBDmut IVT, anti-RXR (DBD mutation: RXRa K156A/R161A, NR concentration 270 nM, RXRa partner concentration 90 nM)
Method in brief: (§1)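 Binding z-scores take random background probes as their reference. They come from custom Agilent 4×180K protein-binding microarrays incubated 1 h with ligand-free nuclear receptor dimers, with antibodies against each partner (one per run) detecting binding. Scanned fluorescence was regression-normalized.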

[2] = tested on: PPARg:RXRa IVT, anti-PPARg (NR concentration 270 nM, RXRa partner concentration 90 nM)
Method in brief: as §1

[3] = tested on: PPARg DBDmut:RXRa IVT, anti-PPARg (DBD mutation: PPARg1 K132A/R137A, NR concentration 270 nM, RXRa partner concentration 90 nM)
Method in brief: as §1

[4] = tested on: PPARg DBDmut IVT, anti-PPARg (DBD mutation: PPARg1 K132A/R137A, NR concentration 270 nM)
Method in brief: as §1

[5] = tested on: PPARg homodimer (NR concentration 180 nM)
Method in brief: as §1

[6] = tested on: PXR:RXRa (NR concentration 270 nM, RXRa partner concentration 90 nM)
Method in brief: as §1

[7] = tested on: PXR homodimer (NR concentration 270 nM)
Method in brief: as §1

[8] = tested on: RARa:RXR (NR concentration 270 nM, RXRa partner concentration 90 nM)
Method in brief: as §1

[9] = tested on: RARa homodimer (NR concentration 270 nM)
Method in brief: as §1

[10] = tested on: RARb:RXRa (NR concentration 270 nM, RXRa partner concentration 90 nM)
Method in brief: as §1

| Sequence | PBM binding z-score [1] | PBM binding z-score [2] | PBM binding z-score [3] | PBM binding z-score [4] | PBM binding z-score [5] | PBM binding z-score [6] | PBM binding z-score [7] | PBM binding z-score [8] | PBM binding z-score [9] | PBM binding z-score [10] |
| --- | --- | --- | --- | --- | --- | --- | --- | --- | --- | --- |
| GTACCAAGATGAATAGGTCGTTGATGAGTAGGCG | -0.366 | -0.096 | -0.257 | 0.255 | 0.369 | -0.0822 | 0.0588 | 0.0569 | 0.21 | 0.0592 |
| TCTTGTAGATCAATAGAGCTTAAGAAAGTGCGCT | 1.24 | 0.112 | -0.281 | 0.00059 | -0.672 | -0.158 | -0.534 | -0.251 | -1.02 | -0.557 |
| CAAATTAGGTCAAGGTCAAAGTCGGTTTGTGCCA | 8.62 | 8.52 | 4.74 | 1.94 | 5.8 | 5.5 | 3.06 | 5.77 | 4.26 | 5.2 |
| CCACACAGGTGAAAGGTAACTCAGTCTGGTACGC | 2.15 | 3.2 | 0.0609 | 0.1 | 1.3 | 1.22 | 0.292 | 1.76 | 0.461 | 1.38 |
| ATCTCTAGGTAACCAAGGTCAGTGAATGCCGAAC | 4.04 | 3.81 | 1.28 | 1.3 | 1.93 | 2.47 | 1.21 | 2.26 | 2.02 | 2.7 |
| TCATATAGGTAAATGCTAGGTGAAACTCCGATCT | 4.38 | 2.75 | 0.957 | 1.1 | 0.711 | 0.57 | 0.499 | 0.959 | 0.953 | 0.548 |
| AGTCAAAGTTCATCTAGGTAACCTAAGATATGCT | 0.989 | 3.71 | 1.38 | 1.29 | 3.22 | 5.34 | 6.67 | 3.84 | 1.21 | 4.88 |
| ATCGCAAGGTCGACGAGGTGAGTATACACCGTTT | -0.013 | 1.1 | 0.104 | 0.00511 | 0.0263 | 1.89 | 0.566 | 2.55 | -0.403 | 2.49 |
| CCAACGAGGGCATGAGTTGATAGCAAATGCCGAT | 1.66 | 1.08 | -0.303 | -0.467 | -0.0585 | 0.213 | -0.173 | 0.447 | -0.402 | 1.69 |
| TCTATTAGTTGACTAGGGCAACCGAAACAGCGGA | 3.04 | 3.38 | 0.37 | 0.987 | 1 | 0.491 | 0.269 | 0.566 | 0.68 | 0.994 |
| ATATCTAGGTAACAAGTTCAGTGAAAGAGAGGAC | 6.96 | 6.85 | 2.71 | 2.4 | 1.51 | 1.64 | 1.49 | 0.979 | 1.72 | 1.58 |
| CCTTACGGGTCAAGGTCATAGCACGGGTGGTACG | 1.92 | 4.64 | 0.493 | -0.425 | 2.88 | 5.05 | 1.3 | 5.28 | 0.441 | 5 |
| TAGCCTGGGTCATGGGCCAGTATACCACGCGAAC | 0.288 | 3.03 | 0.752 | -1.17 | 1.52 | 1.73 | -0.609 | 2.83 | -0.797 | 3.26 |
| TCATATAGGTAATAGAGGTGAAAGTCGGCATCTA | 4.53 | 4.06 | 1.5 | 0.929 | 0.919 | 1.12 | 0.895 | 1.92 | 1.02 | 1.27 |
| AGAATGAGGTTATACGTAGATCAGGGATGAAAGT | 3.98 | 2.18 | 1.78 | 0.781 | 0.69 | 1.28 | 0.675 | 1.93 | 0.93 | 1.44 |
| CCTACTGGGCCAACAGGTCATTGATATCAACGTT | 4.64 | 4.84 | 0.0699 | 0.305 | 1.23 | 1.92 | 0.325 | 2.13 | -0.373 | 2.12 |
| TCATATAGGTAAATGCTAGGTAAAAGTCCGATCT | 4.04 | 2.3 | 0.817 | 0.766 | 0.885 | 0.727 | 0.893 | 0.814 | 1.8 | 0.393 |
| CCGACTGGGCCACGAAAGGTCATTGATTCAGTGA | 4.66 | 4.28 | -0.928 | -1.23 | 2.39 | 5.17 | 0.941 | 4.89 | 0.265 | 3.79 |
| TCTTCTAGATCAATAGAGGTTAAGAAAGTGCGCT | 2.16 | 1.48 | 1.87 | 0.999 | 0.764 | 3.02 | 0.423 | 1.8 | 0.413 | 0.98 |
| CCTCGGAGCACAGAAGGTCAGAGCTGTCCGCTTT | 0.355 | -0.108 | -1.25 | -1.67 | 1.34 | 1.87 | 0.017 | 2.1 | -0.245 | 2.62 |
| CCGCCTGGGGCAAGGTTACCATAACGCACAGCCA | -0.567 | 0.525 | -0.637 | -1.46 | 0.471 | 0.34 | -0.119 | 0.916 | -0.239 | 1.61 |
| TGAATGAGGTTTTAAGATCAGGGAACGTTGCAAA | -0.427 | -0.0166 | -0.325 | -0.224 | 0.0827 | -0.0619 | -0.319 | 0.152 | 0.043 | -0.198 |
| GCTAGCACGCCATTTGGGTCACTCAATGACGGGC | 0.446 | 1.27 | -1.77 | -1.29 | -0.0391 | 0.0907 | -0.533 | 0.592 | -0.962 | 0.997 |
